According to the supplement of paper PMC12645437, “Orthogonal IMiD-Degron Pairs Induce Selective Protein Degradation in Cells” (ACS Chemical Biology, 2025):
Over roughly 8,300 sequences, “log2 fold change of degron read counts, EGFP-low vs EGFP+ sorted cells (limma voom), compound-induced degradation” has its median near -1.1; the highest 2% begin near 3.2. What follows is part of a selection rich in the highest values, with near analogues and random picks from the rest.

T1: CRBN, Q96SW2
T1 chain: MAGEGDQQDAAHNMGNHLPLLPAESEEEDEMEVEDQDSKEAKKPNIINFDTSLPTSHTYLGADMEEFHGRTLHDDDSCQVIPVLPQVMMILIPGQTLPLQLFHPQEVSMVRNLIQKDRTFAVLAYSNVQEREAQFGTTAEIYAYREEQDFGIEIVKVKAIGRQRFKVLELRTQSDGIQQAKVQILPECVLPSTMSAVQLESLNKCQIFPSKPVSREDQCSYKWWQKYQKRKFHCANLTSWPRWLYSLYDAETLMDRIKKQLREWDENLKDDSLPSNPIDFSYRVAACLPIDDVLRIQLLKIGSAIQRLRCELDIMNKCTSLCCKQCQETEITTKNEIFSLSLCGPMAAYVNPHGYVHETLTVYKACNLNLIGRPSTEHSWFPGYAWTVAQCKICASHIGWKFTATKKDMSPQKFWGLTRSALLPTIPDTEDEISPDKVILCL

B1: 46F_47F_49E_50I_52G_53H_54R_55F_67L_, Q9UKT9 (peptide)
chain: FFCEICGHRFTQKGNLLRHIKL
B2: 46F_47D_49P_50I_52G_53A_54V_55F_67L_, Q9UKT9 (peptide)
chain: FDCPICGAVFTQKGNLLRHIKL
B3: 46F_47F_49E_50V_52G_53A_54D_55F_67L_, Q9UKT9 (peptide)
chain: FFCEVCGADFTQKGNLLRHIKL
B4: 46F_47S_49E_50V_52G_53A_54P_55F_67L_, Q9UKT9 (peptide)
chain: FSCEVCGAPFTQKGNLLRHIKL
B5: 46F_47F_49E_50V_52G_53A_54P_55F_67L_, Q9UKT9 (peptide)
chain: FFCEVCGAPFTQKGNLLRHIKL
B6: 46F_47A_49E_50V_52G_53A_54P_55F_67L_, Q9UKT9 (peptide)
chain: FACEVCGAPFTQKGNLLRHIKL
B7: 46F_47I_49E_50V_52G_53A_54P_55F_67L_, Q9UKT9 (peptide)
chain: FICEVCGAPFTQKGNLLRHIKL
B8: 46F_47T_49N_50V_52G_53A_54P_55F_67L_, Q9UKT9 (peptide)
chain: FTCNVCGAPFTQKGNLLRHIKL
B9: 46F_47T_49E_50V_52G_53A_54P_55F_67L_, Q9UKT9 (peptide)
chain: FTCEVCGAPFTQKGNLLRHIKL
B10: 46F_47C_49N_50V_52G_53A_54P_55F_67L_, Q9UKT9 (peptide)
chain: FCCNVCGAPFTQKGNLLRHIKL
B11: 46F_47N_49E_50V_52G_53A_54P_55F_67L_, Q9UKT9 (peptide)
chain: FNCEVCGAPFTQKGNLLRHIKL
B12: 46F_47D_49E_50V_52G_53A_54P_55F_67L_, Q9UKT9 (peptide)
chain: FDCEVCGAPFTQKGNLLRHIKL
B13: 46F_47H_49E_50V_52G_53A_54P_55F_67L_, Q9UKT9 (peptide)
chain: FHCEVCGAPFTQKGNLLRHIKL
B14: 46F_47M_49D_50V_52G_53A_54C_55F_67L_, Q9UKT9 (peptide)
chain: FMCDVCGACFTQKGNLLRHIKL
B15: 46F_47I_49N_50Q_52G_53A_54E_55F_67L_, Q9UKT9 (peptide)
chain: FICNQCGAEFTQKGNLLRHIKL
B16: 46F_47H_49E_50I_52G_53A_54W_55F_67L_, Q9UKT9 (peptide)
chain: FHCEICGAWFTQKGNLLRHIKL
B17: 46F_47R_49E_50V_52G_53A_54D_55F_67L_, Q9UKT9 (peptide)
chain: FRCEVCGADFTQKGNLLRHIKL
B18: 46F_47R_49E_50V_52G_53A_54P_55F_67L_, Q9UKT9 (peptide)
chain: FRCEVCGAPFTQKGNLLRHIKL
B19: 46F_47V_49E_50V_52G_53A_54P_55F_67L_, Q9UKT9 (peptide)
chain: FVCEVCGAPFTQKGNLLRHIKL
B20: 46F_47Q_49E_50V_52G_53A_54P_55F_67L_, Q9UKT9 (peptide)
chain: FQCEVCGAPFTQKGNLLRHIKL
B21: 46F_47L_49E_50V_52G_53A_54P_55F_67L_, Q9UKT9 (peptide)
chain: FLCEVCGAPFTQKGNLLRHIKL
B22: 46F_47W_49E_50V_52G_53A_54P_55F_67L_, Q9UKT9 (peptide)
chain: FWCEVCGAPFTQKGNLLRHIKL
B23: 46F_47G_49E_50V_52G_53A_54P_55F_67L_, Q9UKT9 (peptide)
chain: FGCEVCGAPFTQKGNLLRHIKL
B24: 46F_47Y_49E_50V_52G_53A_54P_55F_67L_, Q9UKT9 (peptide)
chain: FYCEVCGAPFTQKGNLLRHIKL
B25: 46F_47C_49E_50V_52G_53A_54P_55F_67L_, Q9UKT9 (peptide)
chain: FCCEVCGAPFTQKGNLLRHIKL
B26: 46F_47Q_49N_50Q_52G_53A_54N_55F_67L_, Q9UKT9 (peptide)
chain: FQCNQCGANFTQKGNLLRHIKL
B27: 46F_47S_49D_50Q_52G_53A_54L_55F_67L_, Q9UKT9 (peptide)
chain: FSCDQCGALFTQKGNLLRHIKL
B28: 46F_47N_49S_50V_52G_53H_54N_55F_67L_, Q9UKT9 (peptide)
chain: FNCSVCGHNFTQKGNLLRHIKL

Molecular target: T1, CRBN, Q96SW2
Assay: log2 fold change of degron read counts, EGFP-low vs EGFP+ sorted cells (limma voom), compound-induced degradation; higher = more compound-induced degradation of the degron-EGFP fusion; degrons are variants of IKZF1/3 zinc finger 2; compound dose not given here
Details: Jurkat, 18 h
[1] = compound: compound 19 (5-tert-butyl-thalidomide)
[2] = compound: compound 22 (5-morpholino-thalidomide)
[3] = compound: compound 33 (diphenyl IMiD analogue)
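Also: pooled lentiviral library of zinc finger degron-EGFP fusions in mCherry-positive Jurkat cells, FACS-sorted after compound exposure, with degron abundance counted by next-generation sequencing.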

| Sequence | log2 fold change of degron read counts [1] | log2 fold change of degron read counts [2] | log2 fold change of degron read counts [3] | log2 fold change of degron read counts (compound: thalidomide) |
| --- | --- | --- | --- | --- |
| B1 | -1.06 | -1.44 | -1.47 | -1.72 |
| B2 | 0.604 | 0.176 | 1.99 | 1.81 |
| B3 | -0.0497 | 0.23 | -0.854 | -0.804 |
| B4 | 2.89 | 2.01 | 0.358 | 1.1 |
| B5 | 4 | 3.18 | 1.98 | 1.73 |
| B6 | 3.19 | 1.62 | -0.375 | 0.871 |
| B7 | 2.03 | 3.48 | 2.78 | 3.17 |
| B8 | 0.145 | 1.49 | 0.972 | 1.51 |
| B9 | 2.16 | 3.25 | 1.81 | 2.71 |
| B10 | 1.3 | 0.686 | -0.00676 | 0.263 |
| B11 | 2.7 | 1.8 | 0.0261 | 0.847 |
| B12 | 0.668 | -1.2 | -1.15 | -0.746 |
| B13 | 3.54 | 3.17 | 2.03 | 1.38 |
| B14 | -1.81 | -1.41 | 0.979 | -1.1 |
| B15 | -3.37 | -3.09 | -2.19 | -1.75 |
| B16 | -0.982 | -1.57 | -0.784 | -2.02 |
| B17 | -1.68 | -1.6 | 1.33 | 0.331 |
| B18 | 3.45 | 3.6 | 3.39 | 3.62 |
| B19 | 2.23 | 3.61 | 2.24 | 3.07 |
| B20 | 3.05 | 3.49 | 1.41 | 3.53 |
| B21 | 2.39 | 2.45 | 2.33 | 2.97 |
| B22 | 3.08 | 2.92 | 1.89 | 1.01 |
| B23 | 0.82 | -0.556 | -1.51 | -1.08 |
| B24 | 3.69 | 3.45 | 2.63 | 1.63 |
| B25 | 3.23 | 2.09 | 0.726 | 1.26 |
| B26 | -2.24 | -1.57 | -1.76 | -0.0144 |
| B27 | -2.6 | -3.3 | -0.185 | -3.02 |
| B28 | -2.71 | -4.15 | -3.1 | -2.83 |
